{"source": "PubChem BioAssay AID435009", "about": "(The Scripps Research Institute Molecular Screening Center, 2010)", "note": "Values without a mark were called inactive. The source made the active and inactive calls. The rule behind the calls is not given here.", "data": [{"assay": "xanthine oxidase inhibitors, late-stage follow-up, NOX1 inhibitor project, biochemical, IC50, set 2 (AID 435009)", "details": "Xanthine oxidase enzyme assay, ROS/superoxide detection", "values": [{"smiles": "CN(C)c1ccc(NC(=O)Nc2ccc(OCc3ccccc3)cc2)cc1", "IC50": "1.3 µM (active)"}, {"smiles": "COc1cc(-c2nc(-c3ccccc3)c(-c3ccccc3)[nH]2)ccc1O", "IC50": "0.01 µM (active)"}, {"smiles": "Cc1cc(Cl)ccc1NC(=S)NNC(=S)Nc1ccc(F)cc1", "IC50": "3.3 µM (active)"}, {"smiles": "Oc1c(Br)cc(/C=N/Nc2c(Cl)cncc2Cl)cc1Br", "IC50": "> 5 µM"}, {"smiles": "COc1cc(-c2nc(-c3ccccc3)c(-c3ccccc3)[nH]2)cc(OC)c1O", "IC50": "0.9 µM (active)"}, {"smiles": "Fc1ccc(NC(=S)NNC(=S)Nc2ccccc2)cc1", "IC50": "0.5 µM (active)"}, {"smiles": "CSc1ccc(NC(=O)Nc2ccc(N(C)C)cc2)cc1", "IC50": "1.2 µM (active)"}, {"smiles": "CN(C)c1ccc(/C=N/Nc2c(Cl)cncc2Cl)cc1", "IC50": "> 5 µM"}, {"smiles": "FC(F)(F)c1ccc2c(c1)Nc1ccccc1S2", "IC50": "5 µM (active)"}]}]}
